# Assay results taken from article PMC6919601, “Identification of Plasmodium dipeptidyl aminopeptidase allosteric inhibitors by high throughput screening” (PLoS ONE, 2019).
# In all, about 110,000 compounds went through this assay and about 230 (0.21%) showed an effect of 50% or more. The entries come from a sample that favours strong results as a whole.
# Molecular target: DPAP1 (Plasmodium falciparum, UniProt Q8IIJ9)
# Assay: primary screen, percent inhibition; read by cleavage of a fluorogenic dipeptide substrate; higher = more effect of the substance
# Parameters: species or system P. falciparum D10 trophozoite lysates; single well
# Method: HTS was performed in black 384-well plates. The first and last two columns of each plate contained our negative (DMSO) and positive (10 μM JCP410) controls, and the 20 central columns the test compounds at 10 μM. Compounds were first diluted 50-fold into assay buffer (50 mM sodium acetate, 5 mM MgCl2, 10 mM β-mercaptoethanol, and 0.1% CHAPS, pH 5.5) from a 10 mM DMSO stock plates. One microliter of this 200 μM intermediate stock plate was dispensed into the assay plate. […] After 30 min, the reaction was quenched with 20 μL of 0.5 M acetic acid, and the fluorescent intensity measured at 523 nm (λex = 492 nm) using an Analyst HT multimode plate reader (Molecular Devices).
# 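Further: 30 min substrate incubation versus DMSO and 10 µM JCP410 controls.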
# Sequence of DPAP1 (Q8IIJ9 whole entry, looked up): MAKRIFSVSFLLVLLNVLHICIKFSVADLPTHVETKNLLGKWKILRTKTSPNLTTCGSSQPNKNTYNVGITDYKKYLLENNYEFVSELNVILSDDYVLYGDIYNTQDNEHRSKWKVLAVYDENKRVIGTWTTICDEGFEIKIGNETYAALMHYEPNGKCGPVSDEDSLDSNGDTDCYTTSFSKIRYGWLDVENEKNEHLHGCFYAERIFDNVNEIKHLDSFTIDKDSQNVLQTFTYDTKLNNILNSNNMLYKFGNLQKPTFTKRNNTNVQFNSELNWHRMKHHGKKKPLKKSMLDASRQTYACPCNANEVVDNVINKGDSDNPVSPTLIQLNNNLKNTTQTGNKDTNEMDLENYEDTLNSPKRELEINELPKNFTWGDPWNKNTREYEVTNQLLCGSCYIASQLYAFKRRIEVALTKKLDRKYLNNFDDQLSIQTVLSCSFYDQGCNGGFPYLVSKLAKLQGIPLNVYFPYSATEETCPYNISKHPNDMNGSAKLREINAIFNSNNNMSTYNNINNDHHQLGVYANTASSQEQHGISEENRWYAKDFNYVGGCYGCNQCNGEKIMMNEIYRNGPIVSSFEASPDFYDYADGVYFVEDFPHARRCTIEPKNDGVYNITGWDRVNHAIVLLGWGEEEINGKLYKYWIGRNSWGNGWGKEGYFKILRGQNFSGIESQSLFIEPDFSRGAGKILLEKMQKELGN
row,SMILES,% Inhibition @ 10 uM [%]
1,O=c1c2c3c(sc2[nH]c(=S)n1Cc1ccccc1)CCC3,21
2,N#CC1=C(N)SC(N)=C(C#N)C1c1ccco1,51.4
3,COc1ccc2nc3sc(C(=O)NCCCN4CC(C)CC(C)C4)cc3cc2c1 (stereo not shown),-2.44
4,CCc1nnc(NC(=O)CSc2nc(C(F)(F)F)cc(C)c2C#N)s1,59.2
5,Cc1ccc(-c2csc(N)n2)cc1,20.7
6,CCOc1ccc(C(=O)CCN(C)C)cc1,-1.25
7,CCOC(=O)C1=CN(C)C=C(C(=O)OCC)C1c1ccc(C(C)C)cc1,-1.48
8,CCc1nnc(NC(=O)c2sc3nc(-c4cccs4)cc(C(F)(F)F)c3c2N)s1,0.487
9,COc1ccccc1Oc1ccc(S(=O)(=O)Nc2cccc(C(C)=O)c2)cc1,67.2
10,Cc1ccc(C)c(-n2c(CNC(=O)c3cccc(F)c3)nnc2SCC(=O)Nc2nccs2)c1,73.7
11,CCSc1nc(-c2cccs2)cc(C(F)(F)F)c1C#N,82.6
12,COc1cc(-c2nnc3sc(-c4ccc(C)c(C)c4)nn23)cc(OC)c1OC,29.8
13,N=c1n(CCOc2ccccc2)c2ccccc2n1CCN1CCOCC1,-6.25
14,Cc1ccc(C(=O)NCc2nnc(SCC(=O)Nc3nccs3)n2-c2ccccc2)cc1C,-4.97
15,Cc1ccc(CNc2nc3ccccc3c3nc(-c4ccncc4)nn23)cc1,0.981
16,CC(C)c1nc2ccccc2n1Cc1ccccc1F,1.12
17,COc1ccc(NC(=O)C2=C(C)NC(=O)NC2c2ccc(OC)cc2)cc1 (stereo not shown),9.5
18,Cc1cc(-c2ccc(C)c(S(=O)(=O)N3CCN(CCOc4ccc(Cl)cc4)CC3)c2)on1,-5.87
19,CN1CCc2c(c(S)sc(=N)c2C#N)C1,5.59
20,Cc1ccc2c(c1)-c1onc(C(=O)NCc3ccccc3Cl)c1CO2,0.589
21,CC1C(C#N)=C(N)SC(N)=C1C#N,67.5
22,Cc1ccc(-c2cc(C(F)F)n3ncc(C(=O)NC(C)c4ccccc4)c3n2)cc1 (stereo not shown),0.778
23,Cc1ccc(S(=O)(=O)NC(CC(=O)O)c2cccs2)cc1 (stereo not shown),3.64
24,O=C(O)CCC(=O)Nc1ccc(S(=O)(=O)NC2CCCCC2)cc1,1.49
25,COc1cccc(CN2CCN(Cc3cccc(C)c3)CC2)c1OC,-4.16

row,SMILES,% Inhibition @ 10 uM [%]
1,Cn1c2ccccc2c2cnn(CC(=O)N3CCN(c4ccccn4)CC3)c(=O)c21,4.53
2,COc1ccc(C2=NN3C(C2)c2cc(Cl)ccc2OC3(C)C)cc1 (stereo not shown),50.9
3,CC1CCCCC1NC(=O)c1cnn2c(C(F)(F)F)cc(-c3cccs3)nc12 (stereo not shown),4.36
4,COc1ccc2nc3sc(C(=O)N4CCN(C)CC4)cc3cc2c1,-5.06
5,N#Cc1c(C(F)(F)F)cc(-c2cccs2)nc1SCC(=O)NC1CC1,1.76
6,COc1ccc(C(=O)N2c3ccccc3C(C)(c3ccccc3)CC2(C)C)cc1 (stereo not shown),-2
7,COc1ccc(C2CC(=O)N3CN(CCC(C)C)CSC3=C2C#N)cc1OC (stereo not shown),46.8
8,COc1cc(C)c2c(=O)c(Oc3ccccc3)c(C(F)(F)F)oc2c1,-5.69
9,CCCOc1ccc(CN(C(=O)c2nc(SC)ncc2Cl)C2CCS(=O)(=O)C2)cc1 (stereo not shown),-4.64
10,CCOc1ccc(C(=O)Nc2ccc(-c3nc4ncccc4o3)cc2)cc1Cl,-4.82
11,N#CC1=C(N)SC(N)=C(C#N)C1c1cccnc1,0.731
12,O=C1C(S(=O)c2ccc(Cl)cc2)=C(O)c2cccc3cccc1c23 (stereo not shown),77.5
13,CN1CCN(C(=O)Cn2ncc3c4ccccc4n(C)c3c2=O)CC1,1.41
14,COc1ccc(CC(=O)Nc2sc3c(c2C(N)=O)CCCC3)cc1,2.13
15,CC(C)C1Nc2c(C(=O)O)cccc2C2C=CCC21 (stereo not shown),-1.2
16,CCCCN(C)C(=O)CCNC(=O)Cn1ccc2ccccc2c1=O,7.85
17,CC(C)OCCCNC(=O)c1nn(C)c2c1COc1ccccc1-2,-1.72
18,COc1ccc(CN2CSC3=C(C#N)C(c4ccc(C)cc4)CC(=O)N3C2)cc1 (stereo not shown),43.8
19,Cc1ccc(CNS(=O)(=O)c2cn(C)cn2)cc1,1.47
20,Cc1cc(-c2ccco2)c(C#N)c(S)n1,51.7
21,COc1ccccc1S(=O)Cc1ccc(C(=O)NCCc2ccc(Cl)cc2)o1 (stereo not shown),-4.96
22,COc1ccc(/C=C(\C#N)C(N)=S)cc1,-2.51
23,COc1ccc(-n2cc(-c3ccc(C)cc3)nc2SCC(=O)NCC2CCCO2)cc1 (stereo not shown),4.33
24,Cc1ccc(-n2c(=S)[nH]c3sc4c(c3c2=O)CCCCC4)cc1,11.5
